Inconclusive results are not listed. Calls of active or inactive are those of the source. The call rests on the fitted dose curve; in most records, active means well fitted inhibition curve with a large enough effect; inconclusive means small, poorly fitted or top-dose-only effect; inactive means flat fitted curve, though single readings scatter.

Holding throughout (test): qHTS profiling for inhibitors of Plasmodium falciparum proliferation (AID 504749); further: nearly all actives have a fitted effect of over 60% in size
What all share (settings): P. falciparum in erythrocytes, SYBR Green DNA, 72 h; series mostly up to 28.7 µM

One assay has as its system CP260. The procedure, abridged: (§1)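 SYBR Green fluorescence of parasite DNA, read after lysis and overnight dark incubation, measured growth over 72 h in erythrocyte culture at 0.3% parasitemia and 2.5% hematocrit. Data normalised to DMSO and 0.29 uM artemisinin, with plate-drift correction.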
The subject of another assay is CP262. The procedure, abridged: as §1
The test system of a further assay is CP265. The method in brief:
as §1

Another assay concerns CP268. The procedure, abridged: as §1
A further assay deals with CP269. The procedure, abridged:
as §1

A further assay concerns CP286. The procedure, abridged:
as §1

The test system of another assay is CP291. The method in brief: as §1
A further assay deals with CP297. The method in brief: as §1
The subject of the next assay is CP305. The procedure, abridged:
as §1

For another assay, the system named is CP315. The procedure, abridged:
as §1

A further assay deals with CP325. The method in brief:
as §1

In a further assay the test system is CP329. The method in brief:
as §1

The subject of another assay is CP335. The procedure, abridged: as §1
For a further assay, the system named is DFO2036. The procedure, abridged: as §1
For another assay, the system named is DIV14. The procedure, abridged:
as §1

For a further assay, the system named is DIV17. The method in brief: as §1
A further assay concerns DIV30. The method in brief: as §1
The subject of another assay is Dd2. The procedure, abridged: as §1
The subject of a further assay is ECU. The method in brief:
as §1

The next assay deals with CP266. The procedure, abridged:
as §1
Potency means the concentration at half of the fitted maximal effect.

For the molecule `O=C(CCl)c1ccc(Oc2ccc(C(=O)CCl)cc2)cc1`, the Potency result with CP260, with CP262, with CP265, in the assay on CP268, in the assay with CP269 and in the assay with CP286 was “inactive” in each case. Moreover, the Potency entry in the assay with CP291, with CP297, in the assay with CP305, with CP315, in the assay with CP325 and with CP329 was “inactive” each time. Further, the Potency entry with CP335, with DFO2036, with DIV14, in the assay with DIV17, in the assay with DIV30 and in the assay with Dd2 was “inactive” in each case. Moreover, in the assay with ECU, the Potency result was “inactive”.
Consider `CCC1(c2ccccc2)C(=O)NC(=O)N(C)C1=O` (centres undefined), for which the Potency result in the assay on CP262, with CP266, in the assay with CP268, in the assay on CP286, with CP291 and in the assay with CP297 was “inactive” in each case. The Potency entry in the assay on CP315, in the assay on CP325, in the assay with CP329, in the assay on DFO2036, in the assay on DIV30 and in the assay on Dd2 was “inactive” in each case.
Turning to `N#CC1(N2CCCCC2)CCCCC1`, the Potency result with CP262, in the assay with CP265, in the assay with CP266, in the assay on CP268, in the assay on CP269 and in the assay with CP286 was “inactive” throughout. Further, the Potency entry with CP291, in the assay on CP297, in the assay with CP305, in the assay on CP315, in the assay on CP325 and with CP329 was “inactive” in each case. The Potency entry in the assay on CP335, in the assay on DFO2036, with DIV14, in the assay on DIV17, in the assay on DIV30 and in the assay with Dd2 was “inactive” each time. Further, in the assay with ECU, the Potency result is “inactive”.
As to `C[C@]12CCC(=O)C[C@@H]1CC[C@@H]1[C@@H]2CC[C@]2(C)[C@@H](O)CC[C@@H]12`, the Potency result with CP262, in the assay on CP265, in the assay with CP266, in the assay with CP268, in the assay with CP269 and in the assay on CP286 was “inactive” each time. In addition, the Potency result in the assay on CP291, in the assay with CP297, in the assay on CP305, in the assay with CP315, in the assay on CP325 and in the assay with CP329 was “inactive” each time. For the same molecule, the Potency result with CP335, with DFO2036, with DIV14, in the assay with DIV17, with DIV30 and with Dd2 was “inactive” each time. The Potency entry in the assay on ECU is “inactive”.
As to `CCC1(CC)C(=O)NC(=O)N(C)C1=O`, the Potency entry in the assay with CP260, in the assay with CP262, in the assay on CP265, in the assay with CP268, in the assay with CP269 and with CP286 was “inactive” each time. Moreover, the Potency entry with CP291, in the assay with CP297, in the assay on CP305, in the assay with CP315, with CP325 and in the assay on CP329 was “inactive” each time. The Potency entry in the assay with CP335, with DFO2036, in the assay on DIV14, in the assay on DIV30, in the assay on Dd2 and in the assay on ECU was “inactive” in each case.
For `C[CH2][Hg][S]c1ccccc1C(=O)O`, the Potency in the assay on CP260 was 1 µM (active); with CP265, 1.41 µM (active); in the assay with CP266 it was 4.26 µM (active); with CP268, 3.79 µM (active); with CP269, 1.69 µM (active); in the assay with CP286 it was 1.41 µM (active). The Potency in the assay with CP291 was 3.79 µM (active); in the assay with CP297, 1.69 µM (active); with CP305, 3.79 µM (active); with CP315, 4.26 µM (active); with CP325 it was 1.69 µM (active); in the assay on CP329 it was 1.69 µM (active). The Potency was 1.35 µM (active) in the assay on CP335; 2 µM (active) in the assay with DFO2036; 1.9 µM (active) with DIV14; 1.51 µM (active) in the assay with DIV17; 4.26 µM (active) in the assay with DIV30; 2.24 µM (active) with Dd2. Further, in the assay with ECU, the Potency was 3.16 µM (active).
Regarding `CCOP(=O)(OCC)O/C(=C/Cl)c1ccc(Cl)cc1Cl`, the Potency result with CP262, in the assay with CP266, with CP268, with CP269, with CP286 and in the assay on CP297 was “inactive” each time. Moreover, the Potency result with CP305, with CP315, in the assay with CP325, with CP329, in the assay on DFO2036 and in the assay with Dd2 was “inactive” throughout. Moreover, in the assay on ECU, the Potency entry was “inactive”.
For the molecule `c1ccc(C2(N3CCCC3)CCCCC2)cc1`, the Potency in the assay with CP260 was 8.91 µM (active); in the assay on CP286, 10 µM (active); in the assay with CP297, 15.1 µM (active); in the assay on CP335, 10.7 µM (active); in the assay with DFO2036, 10 µM (active); with DIV14, 12 µM (active). Besides, the Potency is 15.1 µM (active) in the assay on DIV17 and 12.6 µM (active) in the assay on Dd2. In addition, the Potency entry in the assay with CP266 is “inactive”.
Turning to `CCCCCCCCCC(=O)O[C@H]1CC[C@H]2[C@@H]3CCC4=CC(=O)CC[C@]4(C)[C@H]3CC[C@]12C`, the Potency result in the assay with CP262, in the assay on CP265, in the assay on CP266, in the assay with CP268, in the assay with CP269 and with CP291 was “inactive” in each case. Besides, the Potency result in the assay on CP297, with CP305, in the assay with CP315, in the assay on CP325, with CP329 and in the assay on DFO2036 was “inactive” in each case. In addition, the Potency result in the assay on DIV14, with DIV17, in the assay with DIV30, in the assay on Dd2 and with ECU was “inactive” each time.
For the molecule `COc1ccc2c3c1O[C@H]1C(=O)CC[C@H]4[C@@H](C2)N(C)CC[C@]314`, the Potency result in the assay with CP260, with CP262, with CP265, in the assay with CP268, in the assay on CP269 and in the assay with CP286 was “inactive” throughout. For the same molecule, the Potency result in the assay with CP291, in the assay with CP297, in the assay on CP305, in the assay on CP315, in the assay with CP325 and in the assay with CP329 was “inactive” in each case. The Potency entry in the assay with CP335, with DFO2036, with DIV14, with DIV17, in the assay with DIV30 and in the assay on Dd2 was “inactive” throughout. For the same molecule, the Potency result with ECU is “inactive”.
Regarding `CN1[C@@H]2CC[C@H]1CC(OC1c3ccccc3CCc3ccccc31)C2` (some centres undefined), the Potency entry with CP262, in the assay on CP265, in the assay on CP266, with CP268, in the assay with CP269 and in the assay on CP291 was “inactive” throughout. The Potency entry in the assay on CP305, in the assay with CP315, in the assay on CP325, with CP329, in the assay with CP335 and in the assay with DIV30 was “inactive” each time. For the same molecule, the Potency is 1.81 µM (active) with DIV14, 1.81 µM (active) in the assay with DIV17 and 3.55 µM (active) with ECU.
On to `[Cl-].[Cl-].[Hg+2]`, for which the Potency result in the assay on CP262 and in the assay with CP266 was “inactive” each time. Further, the Potency was 11.2 µM (active) in the assay on DFO2036, 15.1 µM (active) with DIV30, 12.6 µM (active) in the assay on Dd2 and 6.31 µM (active) in the assay with ECU.
On to `CN1CCCC(=C(c2cccs2)c2cccs2)C1`, for which the Potency result in the assay on CP266, in the assay with CP269, in the assay on CP315 and with ECU was “inactive” each time. Besides, the Potency was 6.75 µM (active) in the assay on DIV17 and 11.2 µM (active) in the assay with Dd2.
Regarding `[N-]=[N+]=CC(=O)OCC(N)C(=O)O` (centres undefined), the Potency entry with CP262, with CP265, in the assay on CP266, in the assay on CP268, in the assay on CP269 and in the assay with CP286 was “inactive” each time. Further, the Potency result with CP291, with CP297, in the assay with CP305, in the assay on CP315, with CP325 and in the assay with CP329 was “inactive” each time. The Potency result in the assay with CP335, in the assay on DFO2036, with DIV14, with DIV17, in the assay with DIV30 and in the assay on Dd2 was “inactive” each time. Besides, in the assay with ECU, the Potency result is “inactive”.
Consider `O=[N+]([O-])c1cc(I)c(O)c(I)c1`, for which the Potency entry in the assay with CP260, in the assay on CP262, in the assay on CP265, with CP268, in the assay on CP269 and in the assay with CP286 was “inactive” each time. For the same molecule, the Potency result in the assay on CP291, in the assay on CP297, in the assay with CP305, in the assay with CP315, in the assay on CP325 and in the assay with CP329 was “inactive” throughout. Also, the Potency result with CP335, with DFO2036, in the assay with DIV14, in the assay with DIV17, in the assay with DIV30 and in the assay on Dd2 was “inactive” in each case. For the same molecule, the Potency entry in the assay with ECU was “inactive”.

The values above are taken from PubChem BioAssay (NCATS).
